According to PubChem BioAssay (EPA / NIEHS):
Where “and” joins values, the source holds several entries; their conditions need not be identical. Equal values may be shown once. Calls of active or inactive are those of the source. The calls were made as follows: active = hit-call score of the fitted dose curve at least 0.9, where 1 is the maximum; inactive = score below 0.9.

Columns and labels:
Settings in all cases: actives raise or lower the signal
[1] = CEETOX_H295R_11DCORT: CeeTox H295R High-throughput Steroidogenesis Assay for 11-Deoxycortisol (11DCORT) (AID 2283432);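 as to AC50: 11-deoxycortisol secreted into the medium measured by LC-MS/MS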
Procedure, shortened: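 H295R cells; 10 uM forskolin prestim 48 h; compound in 0.1% DMSO 48 h; media extracted with MTBE; 11-deoxycortisol by LC-MS/MS, 7-point standard curve; gain/loss vs DMSO baseline; viability by MTT in same wells.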

[2] = CEETOX_H295R_OHPREG: CeeTox H295R High-throughput Steroidogenesis Assay for OH-Pregnenolone (OHPREG) (AID 2283434)
Procedure, shortened: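 Secreted 17alpha-hydroxypregnenolone measured by HPLC-MS/MS after liquid-liquid extraction. Human adrenal H295R cells received 48 h forskolin (10 uM) stimulation before 48 h chemical exposure at 0.1% final DMSO; MTT viability in same wells; bidirectional fit against DMSO.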

[3] = CEETOX_H295R_OHPROG: CeeTox H295R High-throughput Steroidogenesis Assay for OH-Progesterone (OHPROG) (AID 2283435);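 as to AC50: 17alpha-hydroxyprogesterone secreted into medium measured by HPLC-MS/MS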
Procedure, shortened: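 Steps: seed H295R cells and adhere overnight; stimulate with 10 uM forskolin for 48 h; replace with chemical-containing medium (0.1% DMSO) for 48 h; extract medium with MTBE; quantify 17alpha-hydroxyprogesterone by reverse-phase C18 HPLC-MS/MS against a 7-point curve.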

[4] = CEETOX_H295R_ANDR: CeeTox H295R High-throughput Steroidogenesis Assay for Androstenedione (ANDR) (AID 2283436);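 also: human H295R adrenal cells exposed for 48 h with androstenedione measured in medium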
Experimental: CEETOX_H295R is a cell-based, multiplexed-readout assay that uses H295R, a human adrenal gland cell line, with measurements taken at 48 hours after chemical dosing in a 96-well plate.CEETOX_H295R_ANDR is one of 23 assay component(s) measured or calculated from the CEETOX_H295R assay. It is designed to make measurements of hormone induction, a form of inducible reporter, as detected with absorbance signals by HPLC-MS-MS technology.Data from the assay component CEETOX_H295R_ANDR was analyzed into 1 assay endpoint. This assay endpoint, CEETOX_H295R_ANDR, was analyzed with bidirectional fitting relative to DMSO as the negative control and baseline of activity. […] To generalize the intended target to other relatable targets, this assay endpoint is annotated to the steroid hormone intended target family, where the subfamily is androgens.
Cell culture and media preparation procedures were conducted in accordance with OECD Test No. 456 guidelines, with minor modifications. H295R cells (ATCC CRL-2128) were expanded for 5 passages and frozen in batches in liquid nitrogen. Prior to the steroidogenesis assay, H295R cells were thawed and passed at least 4 times. The maximum passage was 10. Cells were maintained in a 1:1 mixture of DMEM/F12 supplemented with 5ml/L ITS+ Premix (BD Bioscience) and 12.5 ml/L Nu-Serum (BD Bioscience). After seeding cells into 96-well plates at 50-60% confluency, cells were allowed to adhere overnight. […] Test chemicals were incubated for 48 hours, then the medium was removed and split into 2 vials containing approximately 75uL each, and stored at -80 C prior to hormone analysis. For steroid quantification, media samples were shipped to OpAns, LLC (Durham, NC) on dry ice, and samples were thawed to room temperature prior to liquid-liquid extraction. Steroid hormones were extracted from media samples using methyl tertbutyl ether (MTBE). An extra derivatization with dansyl chloride was included for estrogen (estrone and estradiol) detection only. Steroid hormones were separated by HPLC, eluted using a reverse phase C18 gradient with electrospray positive ionization, followed by quantification by tandem mass spectrometry (MS/MS). Data were acquired on a MassHunter Workstation Acquisition version B03.01 (Agilent Technologies, Inc.) and processed using MassHunter Quantitative Analysis for QQQ. Accuracy was determined for each hormone analyte from 3 standards to determine upper and lower limits of quantification (ULOQ and LLOQ, respectively) using a 7-point standard curve. Precision and accuracy of the extraction and quantification methods were calculated as the percent relative standard deviation (%RSD) of the spiked standards and percent spiked standard recovered, respectively. […] Test medium was removed following chemical exposure, and cell viability was evaluated in the same wells by MTT. MTT procedures were as follows: after removal of test medium, 500 uL of 0.5 mg/ml of 3-[4,5-dimethylthiazol-2-y]2,5-diphenyltetrazoliumbromide solution was added to the cells. Following a 4-hour incubation at 37 C and 5% CO2 to allow formazan-crystal formation, the MTT solution was removed and blue formazan salt crystals were solubilized using 500uL anhydrous isopropanol with shaking for 20 minutes. Absorbance was read at 570 and 650nm using a Packard Fusion microplate reader. Background correction of absorbance units was used to determine percent change relative to controls. […] When a test chemical reduced cell viability to 20% - 70%, the test chemical was diluted 10-fold and re-evaluated, but if cell viability was <20%, then the test chemical was diluted 100-fold and re-evaluated. Test chemical dilutions were made until cell viability was >/=70%. MTT assays were also conducted for duplicates of all concentrations of chemicals tested in concentration-response studies.

[5] = CEETOX_H295R_CORTIC: CeeTox H295R High-throughput Steroidogenesis Assay for Corticosterone (CORTIC) (AID 2283437)
Procedure, shortened: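 Medium corticosterone was quantified by tandem mass spectrometry following 48 hours of chemical exposure (0.1% DMSO) in human H295R cells previously stimulated 48 hours with 10 uM forskolin. Viability checked by MTT; chemicals diluted and retested when viability fell below 70%.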

[6] = CEETOX_H295R_CORTISOL: CeeTox H295R High-throughput Steroidogenesis Assay for Cortisol (AID 2283438)
Procedure, shortened: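 Cortisol synthesis by H295R cells is measured 48 h after chemical dosing, following a 48 h stimulation with 10 uM forskolin. Hormone is extracted and quantified by HPLC-MS/MS, and activity is fitted bidirectionally against the DMSO control.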

[7] = CEETOX_H295R_DOC: CeeTox H295R High-throughput Steroidogenesis Assay for DOC (AID 2283439)
Procedure, shortened: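 Steps: seed H295R, adhere overnight; 10 uM forskolin 48 h; replace with chemical medium (0.1% DMSO) 48 h; collect medium, MTBE extraction, HPLC-MS/MS for DOC. Viability then checked by MTT; cytotoxic chemicals diluted until viability ≥70%.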

[8] = CEETOX_H295R_ESTRADIOL: CeeTox H295R High-throughput Steroidogenesis Assay for Estradiol (AID 2283440);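 also: estradiol secreted into medium quantified by LC-MS/MS after dansyl derivatisation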
Procedure, shortened: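 H295R, 48 h forskolin (10 uM) prestim → 48 h compound, 0.1% DMSO final. Estradiol in medium: MTBE extraction, dansyl chloride derivatization, LC-MS/MS. Fit bidirectional vs DMSO baseline; MTT viability in same wells.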

[9] = CEETOX_H295R_ESTRONE: CeeTox H295R High-throughput Steroidogenesis Assay for Estrone (AID 2283441);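 as to AC50: human adrenal H295R cells prestimulated with forskolin for two days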
Procedure, shortened: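 Estrone secreted into medium quantified by LC-MS/MS after dansyl chloride derivatization, following 48 h chemical exposure (0.1% DMSO final) of forskolin-prestimulated (10 uM, 48 h) H295R cells; gain or loss fitted against DMSO; MTT viability in same wells.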

[10] = CEETOX_H295R_PROG: CeeTox H295R High-throughput Steroidogenesis Assay for Progesterone (PROG) (AID 2283442);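 as to AC50: human H295R adrenal cells primed with 10 µM forskolin before dosing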
Procedure, shortened: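 Progesterone read-out: HPLC-MS/MS on MTBE extracts of conditioned medium after 48 h chemical exposure of forskolin-primed (10 uM, 48 h) H295R cells. Gain or loss of signal was fitted relative to DMSO baseline.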

Measured: AC50

NS(=O)(=O)C(F)(F)C(F)(F)C(F)(F)C(F)(F)C(F)(F)C(F)(F)C(F)(F)C(F)(F)F
inactive: all assays above

c1cc2ccc3cccc4ccc(c1)c2c34
inactive: [5] | [6]
active: [1] 26.5 µM | [2] 15.8 µM | [3] 27.1 µM | [4] 35.9 µM | [7] 14.5 µM | [10] 13.9 µM

Cc1cc(-c2ccc(N)c(C)c2)ccc1N
active: [3] 2.96 µM and 10.2 µM | [10] 2.96 µM and 31.1 µM
inactive: [2]

CCC(=O)O[C@H]1CC[C@H]2[C@@H]3CCC4=CC(=O)CC[C@]4(C)[C@H]3CC[C@]12C
active: [1] 75.1 µM | [2] 34.1 µM | [3] 3.14 µM | [4] 22.8 µM | [6] 30.7 µM | [7] 1.77 µM | [8] 0.643 µM | [9] 1.31 µM | [10] 2.65 µM
inactive: [5]

C[C@]12CCC(=O)C=C1CC[C@@H]1[C@@H]2CC[C@@]2(C)[C@H]1CC[C@]2(C)O
active: [1] 11 µM | [2] 5.59 µM | [3] 0.807 µM | [6] 7.76 µM
inactive: [5] | [7] | [10]

Cc1ccc(O)c(C)c1
not listed: [4]
inactive: all other assays above

CC1=C2C[C@H]3[C@@H](CC=C4C[C@@H](O)CC[C@@]43C)[C@@H]2CC[C@]12O[C@@H]1C[C@H](C)CN[C@H]1[C@H]2C
inactive: [1] | [4] | [5] | [6] | [7]

Cc1cccc(C)c1N
not listed: [4]
inactive: all other assays above

O=C(NC(=O)c1c(F)cccc1F)Nc1cc(Cl)c(OC(F)(F)C(F)F)c(Cl)c1
inactive: all assays above

CCOP(=S)(OCC)SCSC(C)(C)C
inactive: [10]
active: [2] 37 µM

C=CC(N)=O
inactive: [1] | [5] | [6] | [7]

CCCCCCOC(=O)c1ccccc1C(=O)OCCCCCC
inactive: [5]

CCNc1nc(NC(C)C)nc(SC)n1
inactive: [2] | [3] | [4] | [10]

C[C@]12CCC(=O)C=C1CC[C@@H]1[C@@H]2CC[C@]2(C)C(=O)CC[C@@H]12
inactive: [8] | [9]
active: [2] 8.12 µM | [3] 0.535 µM | [10] 0.271 µM

CCSC(=O)N(CC)C1CCCCC1
inactive: [1] | [3] | [5] | [6] | [7] | [10]

Clc1ccc(C(c2ccccc2Cl)C(Cl)(Cl)Cl)cc1 (centres undefined)
not listed: [4]
inactive: all other assays above

CCC(C)(CC)c1cc(NC(=O)c2c(OC)cccc2OC)on1
inactive: [2] | [3] | [10]

N#Cc1ccc(N(CC(N)=O)CC(F)(F)F)cc1C(F)(F)F
inactive: [2] | [3] | [8] | [9] | [10]

CCOCCOC(C)=O
not listed: [4] | [8] | [9]
inactive: all other assays above

Cc1cc2c3c(c1)C(c1ccccc1)=N[C@@H](NC(=O)c1ccncc1)C(=O)N3CC2
inactive: [8] | [9]
active: [2] 25.4 µM | [3] 25.6 µM | [10] 28.1 µM

CC#Cc1cc(C)nc(Nc2ccccc2)n1
active: [3] 34.8 µM
not listed: [4]
inactive: all other assays above

Cc1ccccc1CO[C@@H]1C[C@@]2(C(C)C)CC[C@]1(C)O2
inactive: [3] | [10]
active: [2] 50 µM | [4] 50 µM

ClC1=C(Cl)[C@]2(Cl)[C@@H]3[C@H]4C[C@H]([C@@H]5O[C@H]45)[C@@H]3[C@@]1(Cl)C2(Cl)Cl
inactive: [5]
active: [1] 7.42 µM | [2] 1.48 µM | [3] 13 µM | [6] 5.13 µM | [7] 14.6 µM | [10] 3 µM

Nc1ccc(-c2ccc(N)cc2)cc1
inactive: [8] | [9]
active: [1] 79.6 µM | [2] 14.3 µM | [3] 37.4 µM | [5] 2.96 µM | [6] 65.8 µM | [7] 17.7 µM | [10] 15.2 µM

Oc1ccc(Cl)cc1Cl
active: [3] 22.2 µM | [8] 17 µM | [9] 24.4 µM
not listed: [4]
inactive: all other assays above

Cc1cc(O)ccc1Cl
active: [3] 21.5 µM
not listed: [4]
inactive: all other assays above
